We go through one sequence from PMC7862700, “An all-to-all approach to the identification of sequence-specific readers for epigenetic DNA modifications on cytosine”.

What all share (assay): DAPPL (digital affinity profiling via proximity ligation, sequencing); 10 mM Tris-HCl pH 7.5, 50 mM NaCl, 1 mM DTT, 4% glycerol, room temperature, 30 min; GST-TFs on glutathione beads, 16-mer random dsDNA library, 0.1% formaldehyde crosslink after washing; high values mean tight binding
The target in one experiment is T1, FEV (Homo sapiens, UniProt Q99581 1-238).
T1 sequence: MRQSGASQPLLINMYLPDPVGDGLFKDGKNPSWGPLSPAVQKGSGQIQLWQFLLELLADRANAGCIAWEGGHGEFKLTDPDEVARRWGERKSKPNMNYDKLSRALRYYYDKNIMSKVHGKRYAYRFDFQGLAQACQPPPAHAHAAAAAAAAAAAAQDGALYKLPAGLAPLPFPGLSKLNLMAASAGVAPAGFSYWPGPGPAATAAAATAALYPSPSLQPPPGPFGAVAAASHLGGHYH
The settings on record: protein: recombinant; tags: N-terminal GST; dsDNA, one strand shown. The essentials: (§1)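 Beads coated with glutathione captured GST-fused human transcription factors that had been expressed in yeast, and the factors were then given DNA barcodes and pooled with a tag-only sample. The pools were incubated with 200 nmole of a random double-stranded 16-mer DNA library in Tris/NaCl/DTT/glycerol buffer for 30 min at room temperature, washed, crosslinked with 0.1% formaldehyde and proximity-ligated with BsaI/T4 ligase at 37 °C for 1 h. PCR amplification and Illumina NextSeq500 sequencing came last. Binding signal is each hexamer's read frequency for a factor divided by its frequency for the tag-only sample.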

The next experiment deals with ETV5 (Homo sapiens, UniProt P41161 1-510). Particulars: protein: recombinant; tags: N-terminal GST; dsDNA, one strand shown. The essentials: as §1
Another experiment addresses HSF1 (Homo sapiens, UniProt Q00613 1-529). Particulars: protein: recombinant; tags: N-terminal GST; chain copies: 3; dsDNA, one strand shown. The essentials: as §1
A further experiment concerns the target T2, SPIC (Homo sapiens, UniProt Q8N5J4 1-248).
T2 sequence: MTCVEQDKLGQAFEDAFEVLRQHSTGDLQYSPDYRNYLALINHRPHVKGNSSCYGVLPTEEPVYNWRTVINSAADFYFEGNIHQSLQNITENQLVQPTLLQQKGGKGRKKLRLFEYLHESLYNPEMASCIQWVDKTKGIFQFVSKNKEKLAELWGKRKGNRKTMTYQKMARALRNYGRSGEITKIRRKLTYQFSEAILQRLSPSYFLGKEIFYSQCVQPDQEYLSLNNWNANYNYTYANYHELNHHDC
The settings on record: protein: recombinant; tags: N-terminal GST; dsDNA, one strand shown. The essentials: as §1

The next experiment has as its target ELF4 (Homo sapiens, UniProt Q99607 1-663). Particulars: protein: recombinant; tags: N-terminal GST; dsDNA, one strand shown. The essentials:
as §1

The next experiment concerns the target T3, ELK4 (Homo sapiens, UniProt P28324-2 1-405).
T3 sequence: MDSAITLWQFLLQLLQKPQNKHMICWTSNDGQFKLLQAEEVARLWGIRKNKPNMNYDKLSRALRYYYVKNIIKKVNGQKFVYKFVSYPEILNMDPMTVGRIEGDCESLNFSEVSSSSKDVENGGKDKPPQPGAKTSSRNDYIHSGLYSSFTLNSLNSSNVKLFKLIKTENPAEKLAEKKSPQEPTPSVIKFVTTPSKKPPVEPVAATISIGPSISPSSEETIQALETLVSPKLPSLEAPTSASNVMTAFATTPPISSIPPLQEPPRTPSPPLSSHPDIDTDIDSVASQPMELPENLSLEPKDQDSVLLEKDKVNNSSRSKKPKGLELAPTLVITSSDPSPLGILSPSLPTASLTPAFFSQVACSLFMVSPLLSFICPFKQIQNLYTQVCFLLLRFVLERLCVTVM
The settings on record: protein: recombinant; tags: N-terminal GST; dsDNA, one strand shown. The essentials:
as §1

For another experiment, the target named is T4, ETV2 (Homo sapiens, UniProt O00321 1-342).
T4 sequence: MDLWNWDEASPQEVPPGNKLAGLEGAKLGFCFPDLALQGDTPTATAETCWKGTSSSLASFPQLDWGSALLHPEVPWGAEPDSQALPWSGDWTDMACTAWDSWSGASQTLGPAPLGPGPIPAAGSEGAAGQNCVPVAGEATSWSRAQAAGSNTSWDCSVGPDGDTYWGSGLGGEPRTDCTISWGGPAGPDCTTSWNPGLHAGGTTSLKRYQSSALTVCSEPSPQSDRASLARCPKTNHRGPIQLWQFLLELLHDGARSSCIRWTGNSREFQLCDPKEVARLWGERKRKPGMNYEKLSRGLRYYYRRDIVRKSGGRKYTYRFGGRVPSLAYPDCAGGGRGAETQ
The settings on record: protein: recombinant; tags: N-terminal GST; dsDNA, one strand shown. The essentials:
as §1

Another experiment concerns the target T5, ELF3 (Homo sapiens, UniProt P78545 1-371).
T5 sequence: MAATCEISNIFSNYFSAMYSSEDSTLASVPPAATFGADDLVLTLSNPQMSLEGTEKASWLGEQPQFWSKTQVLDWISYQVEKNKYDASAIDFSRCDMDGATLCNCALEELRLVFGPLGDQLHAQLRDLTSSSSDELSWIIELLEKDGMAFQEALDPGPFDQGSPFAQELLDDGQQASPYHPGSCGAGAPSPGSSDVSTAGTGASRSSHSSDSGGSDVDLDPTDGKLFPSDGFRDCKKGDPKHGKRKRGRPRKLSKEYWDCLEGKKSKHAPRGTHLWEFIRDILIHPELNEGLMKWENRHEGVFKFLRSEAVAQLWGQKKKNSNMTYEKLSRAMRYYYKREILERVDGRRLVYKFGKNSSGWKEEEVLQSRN
The settings on record: protein: recombinant; tags: N-terminal GST; dsDNA, one strand shown. The essentials: as §1

The target in the next experiment is CRX (Homo sapiens, UniProt O43186 1-299). The settings on record: protein: recombinant; tags: N-terminal GST; dsDNA, one strand shown. In short, it runs like this: as §1
For the next experiment, the target named is ETV1 (Homo sapiens, UniProt P50549 1-477). Particulars: protein: recombinant; tags: N-terminal GST; dsDNA, one strand shown. The essentials:
as §1

The next experiment addresses T6, ERF (Homo sapiens, UniProt P50548 1-548).
T6 sequence: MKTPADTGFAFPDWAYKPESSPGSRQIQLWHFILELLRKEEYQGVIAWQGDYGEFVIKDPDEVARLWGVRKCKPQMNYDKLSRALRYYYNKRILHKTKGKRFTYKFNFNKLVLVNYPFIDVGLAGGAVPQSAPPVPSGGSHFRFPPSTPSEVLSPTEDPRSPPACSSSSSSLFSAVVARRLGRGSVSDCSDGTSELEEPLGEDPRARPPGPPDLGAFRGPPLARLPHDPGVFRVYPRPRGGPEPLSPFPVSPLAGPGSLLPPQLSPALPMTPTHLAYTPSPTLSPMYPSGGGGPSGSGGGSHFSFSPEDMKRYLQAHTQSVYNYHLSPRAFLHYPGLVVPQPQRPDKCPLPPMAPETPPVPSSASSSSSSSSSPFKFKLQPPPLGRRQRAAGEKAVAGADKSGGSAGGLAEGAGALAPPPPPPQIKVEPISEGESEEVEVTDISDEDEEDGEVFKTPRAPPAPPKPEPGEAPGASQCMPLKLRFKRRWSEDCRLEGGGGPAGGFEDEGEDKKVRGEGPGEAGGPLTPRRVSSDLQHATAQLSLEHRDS
Particulars: protein: recombinant; tags: N-terminal GST; dsDNA, one strand shown. In short, it runs like this:
as §1

The next experiment concerns the target T7, ETV3L (Homo sapiens, UniProt Q6ZN32 1-361).
T7 sequence: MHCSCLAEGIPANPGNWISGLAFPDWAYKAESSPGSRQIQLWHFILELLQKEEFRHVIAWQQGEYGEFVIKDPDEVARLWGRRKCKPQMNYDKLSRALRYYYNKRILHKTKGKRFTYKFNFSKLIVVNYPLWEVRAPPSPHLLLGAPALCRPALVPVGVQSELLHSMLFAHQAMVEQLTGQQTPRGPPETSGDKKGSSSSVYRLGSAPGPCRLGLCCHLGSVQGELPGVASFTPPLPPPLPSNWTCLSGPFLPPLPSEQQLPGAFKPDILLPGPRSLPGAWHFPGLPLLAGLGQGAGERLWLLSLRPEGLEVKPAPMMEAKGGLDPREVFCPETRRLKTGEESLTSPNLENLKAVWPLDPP
Particulars: protein: recombinant; tags: N-terminal GST; dsDNA, one strand shown. The essentials: as §1

The next experiment deals with T8, ETS2 (Homo sapiens, UniProt P15036 1-469).
T8 sequence: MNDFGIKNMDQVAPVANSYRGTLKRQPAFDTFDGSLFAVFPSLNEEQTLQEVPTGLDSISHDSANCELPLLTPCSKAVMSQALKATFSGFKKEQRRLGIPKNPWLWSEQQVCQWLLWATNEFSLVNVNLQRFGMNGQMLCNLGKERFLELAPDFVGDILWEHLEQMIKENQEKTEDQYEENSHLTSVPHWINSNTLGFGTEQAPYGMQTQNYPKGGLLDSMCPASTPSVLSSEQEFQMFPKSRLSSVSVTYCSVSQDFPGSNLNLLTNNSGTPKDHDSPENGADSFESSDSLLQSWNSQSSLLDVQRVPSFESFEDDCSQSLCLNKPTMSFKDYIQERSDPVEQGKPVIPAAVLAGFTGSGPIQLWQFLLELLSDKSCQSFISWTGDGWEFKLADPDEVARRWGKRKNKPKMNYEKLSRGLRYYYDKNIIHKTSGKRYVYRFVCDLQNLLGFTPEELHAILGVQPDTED
Particulars: protein: recombinant; tags: N-terminal GST; dsDNA, one strand shown. In short, it runs like this:
as §1

The target of a further experiment is T9, SPDEF (Homo sapiens, UniProt O95238 1-335).
T9 sequence: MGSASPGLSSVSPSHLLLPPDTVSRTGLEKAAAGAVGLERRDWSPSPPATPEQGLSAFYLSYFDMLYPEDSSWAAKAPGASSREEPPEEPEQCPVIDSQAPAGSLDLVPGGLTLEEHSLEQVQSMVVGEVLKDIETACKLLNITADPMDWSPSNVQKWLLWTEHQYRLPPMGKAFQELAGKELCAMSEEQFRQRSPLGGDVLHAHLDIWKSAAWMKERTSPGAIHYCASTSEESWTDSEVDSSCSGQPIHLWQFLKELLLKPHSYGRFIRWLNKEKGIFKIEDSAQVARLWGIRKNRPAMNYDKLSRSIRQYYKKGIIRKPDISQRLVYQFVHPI
The settings on record: protein: recombinant; tags: N-terminal GST; dsDNA, one strand shown. In short, it runs like this:
as §1

The next experiment deals with T10, ETV7 (Homo sapiens, UniProt Q9Y603 1-341).
T10 sequence: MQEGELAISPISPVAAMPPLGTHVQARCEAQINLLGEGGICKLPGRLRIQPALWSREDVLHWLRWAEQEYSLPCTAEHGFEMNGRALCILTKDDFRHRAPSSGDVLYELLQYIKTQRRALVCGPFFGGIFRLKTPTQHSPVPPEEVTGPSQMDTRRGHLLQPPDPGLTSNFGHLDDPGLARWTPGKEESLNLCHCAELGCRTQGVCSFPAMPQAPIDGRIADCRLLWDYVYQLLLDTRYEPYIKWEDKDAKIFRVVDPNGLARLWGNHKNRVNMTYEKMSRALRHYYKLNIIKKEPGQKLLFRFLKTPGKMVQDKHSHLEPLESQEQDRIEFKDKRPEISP
Particulars: protein: recombinant; tags: N-terminal GST; dsDNA, one strand shown. The essentials:
as §1

The target of the next experiment is T11, ELF5 (Homo sapiens, UniProt Q9UKW6-2 1-255).
T11 sequence: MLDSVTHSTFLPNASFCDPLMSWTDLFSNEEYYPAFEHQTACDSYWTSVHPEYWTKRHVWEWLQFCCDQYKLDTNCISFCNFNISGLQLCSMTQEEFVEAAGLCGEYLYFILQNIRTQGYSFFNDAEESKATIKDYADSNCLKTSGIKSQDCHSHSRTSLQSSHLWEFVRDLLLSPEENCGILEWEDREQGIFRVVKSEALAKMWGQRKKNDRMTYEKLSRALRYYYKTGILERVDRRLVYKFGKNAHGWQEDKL
Particulars: protein: recombinant; tags: N-terminal GST; dsDNA, one strand shown. In short, it runs like this:
as §1

For a further experiment, the target named is T12, ETV3 (Homo sapiens, UniProt P41162-2 1-143).
T12 sequence: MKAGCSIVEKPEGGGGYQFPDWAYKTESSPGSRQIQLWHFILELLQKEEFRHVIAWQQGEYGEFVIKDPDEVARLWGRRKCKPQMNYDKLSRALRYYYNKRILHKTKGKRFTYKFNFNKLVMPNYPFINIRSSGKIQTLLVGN
Particulars: protein: recombinant; tags: N-terminal GST; dsDNA, one strand shown. In short, it runs like this: as §1

In the next experiment the target is ETV6 (Homo sapiens, UniProt P41212 1-452). Particulars: protein: recombinant; tags: N-terminal GST; dsDNA, one strand shown. In short, it runs like this: as §1
Sequence of ETV6 (P41212 whole entry): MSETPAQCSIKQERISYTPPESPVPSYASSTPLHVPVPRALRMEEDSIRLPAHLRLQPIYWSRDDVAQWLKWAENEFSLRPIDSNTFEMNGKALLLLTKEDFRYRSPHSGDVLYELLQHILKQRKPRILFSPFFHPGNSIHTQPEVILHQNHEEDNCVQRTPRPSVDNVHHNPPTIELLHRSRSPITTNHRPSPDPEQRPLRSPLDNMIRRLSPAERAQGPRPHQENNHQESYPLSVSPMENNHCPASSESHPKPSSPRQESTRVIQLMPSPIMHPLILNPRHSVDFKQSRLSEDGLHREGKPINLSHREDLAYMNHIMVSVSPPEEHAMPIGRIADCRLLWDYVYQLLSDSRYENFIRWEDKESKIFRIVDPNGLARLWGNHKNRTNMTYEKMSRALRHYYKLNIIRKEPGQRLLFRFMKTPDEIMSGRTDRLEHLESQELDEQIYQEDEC

Sequence of HSF1 (Q00613 whole entry): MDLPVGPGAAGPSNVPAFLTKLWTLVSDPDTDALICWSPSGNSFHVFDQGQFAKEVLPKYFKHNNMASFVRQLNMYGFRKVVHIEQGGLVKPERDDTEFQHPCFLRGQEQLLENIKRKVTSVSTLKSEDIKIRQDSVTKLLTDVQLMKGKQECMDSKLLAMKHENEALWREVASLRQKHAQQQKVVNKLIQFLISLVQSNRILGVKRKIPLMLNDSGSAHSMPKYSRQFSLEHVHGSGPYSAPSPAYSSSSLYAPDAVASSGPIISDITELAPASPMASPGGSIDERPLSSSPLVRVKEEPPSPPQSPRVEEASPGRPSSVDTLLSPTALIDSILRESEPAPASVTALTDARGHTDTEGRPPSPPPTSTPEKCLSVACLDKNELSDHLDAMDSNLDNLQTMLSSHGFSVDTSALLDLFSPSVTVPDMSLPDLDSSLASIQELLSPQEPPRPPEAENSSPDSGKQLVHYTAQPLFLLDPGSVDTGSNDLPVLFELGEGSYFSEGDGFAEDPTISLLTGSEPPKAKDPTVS
Sequence of ETV5 (P41161 whole entry): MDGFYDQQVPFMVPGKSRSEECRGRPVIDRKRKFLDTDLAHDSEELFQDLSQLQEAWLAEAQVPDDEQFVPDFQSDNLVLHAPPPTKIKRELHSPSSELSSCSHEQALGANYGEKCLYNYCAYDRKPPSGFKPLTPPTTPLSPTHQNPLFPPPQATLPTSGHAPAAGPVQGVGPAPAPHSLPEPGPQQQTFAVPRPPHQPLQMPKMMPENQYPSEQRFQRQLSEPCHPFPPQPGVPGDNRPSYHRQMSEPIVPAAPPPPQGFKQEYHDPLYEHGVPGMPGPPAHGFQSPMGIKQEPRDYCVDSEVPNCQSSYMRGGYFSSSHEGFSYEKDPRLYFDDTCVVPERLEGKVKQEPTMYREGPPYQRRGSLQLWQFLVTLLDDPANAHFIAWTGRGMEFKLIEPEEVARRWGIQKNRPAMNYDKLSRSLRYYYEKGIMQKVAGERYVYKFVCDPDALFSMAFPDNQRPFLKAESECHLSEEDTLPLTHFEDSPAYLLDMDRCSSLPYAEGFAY
Sequence of ELF4 (Q99607 whole entry): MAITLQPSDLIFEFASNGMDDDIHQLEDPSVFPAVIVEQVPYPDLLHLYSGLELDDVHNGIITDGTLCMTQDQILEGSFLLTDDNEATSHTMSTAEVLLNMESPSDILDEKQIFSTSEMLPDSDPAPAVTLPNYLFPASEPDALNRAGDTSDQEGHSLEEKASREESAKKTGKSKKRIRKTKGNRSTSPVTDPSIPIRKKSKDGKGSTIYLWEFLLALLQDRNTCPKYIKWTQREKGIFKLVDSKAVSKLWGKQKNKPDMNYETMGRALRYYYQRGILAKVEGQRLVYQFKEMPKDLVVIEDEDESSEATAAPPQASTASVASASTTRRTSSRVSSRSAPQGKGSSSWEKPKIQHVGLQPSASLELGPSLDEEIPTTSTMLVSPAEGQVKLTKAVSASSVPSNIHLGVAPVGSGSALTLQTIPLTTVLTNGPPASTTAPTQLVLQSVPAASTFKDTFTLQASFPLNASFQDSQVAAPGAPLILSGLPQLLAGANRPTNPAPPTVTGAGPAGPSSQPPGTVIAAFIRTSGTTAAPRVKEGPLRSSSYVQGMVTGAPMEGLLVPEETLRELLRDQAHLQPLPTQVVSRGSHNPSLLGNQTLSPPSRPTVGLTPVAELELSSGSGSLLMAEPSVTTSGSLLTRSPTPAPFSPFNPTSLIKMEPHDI
Sequence of ETV1 (P50549 whole entry): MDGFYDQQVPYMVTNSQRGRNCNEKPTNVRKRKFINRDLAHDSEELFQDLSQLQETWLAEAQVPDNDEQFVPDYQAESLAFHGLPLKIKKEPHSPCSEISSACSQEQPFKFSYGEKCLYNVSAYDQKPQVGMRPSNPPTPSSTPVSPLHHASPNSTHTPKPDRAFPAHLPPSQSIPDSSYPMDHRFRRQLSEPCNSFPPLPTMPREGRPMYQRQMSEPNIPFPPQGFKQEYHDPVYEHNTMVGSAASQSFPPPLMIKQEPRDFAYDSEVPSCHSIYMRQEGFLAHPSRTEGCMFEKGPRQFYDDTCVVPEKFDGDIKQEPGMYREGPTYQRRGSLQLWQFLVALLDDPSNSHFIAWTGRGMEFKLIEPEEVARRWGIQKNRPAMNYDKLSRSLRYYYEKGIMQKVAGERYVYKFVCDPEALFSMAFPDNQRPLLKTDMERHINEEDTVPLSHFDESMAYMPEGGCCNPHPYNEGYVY
Sequence of CRX (O43186 whole entry): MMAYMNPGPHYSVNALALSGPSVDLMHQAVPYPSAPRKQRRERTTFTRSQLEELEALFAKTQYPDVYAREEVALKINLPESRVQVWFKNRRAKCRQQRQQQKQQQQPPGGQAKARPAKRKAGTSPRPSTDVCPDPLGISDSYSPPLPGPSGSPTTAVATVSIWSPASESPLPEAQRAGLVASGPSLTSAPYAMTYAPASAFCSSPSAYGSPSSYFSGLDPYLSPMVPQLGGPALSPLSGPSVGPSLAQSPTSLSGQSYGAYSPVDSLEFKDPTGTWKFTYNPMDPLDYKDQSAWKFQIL

Consider ATCTTC, for which the binding signal in the experiment with FEV was 1.39 fold enrichment (6-mer frequency, TF over GST control); with ETV5 it was 1.6 fold enrichment (6-mer frequency, TF over GST control); in the experiment with HSF1 it was 2.15 fold enrichment (6-mer frequency, TF over GST control); with SPIC, 1.49 fold enrichment (6-mer frequency, TF over GST control); with ELF4, 1.31 fold enrichment (6-mer frequency, TF over GST control); with ELK4, 1.56 fold enrichment (6-mer frequency, TF over GST control). For the same sequence, the binding signal with ETV2 was 1.75 fold enrichment (6-mer frequency, TF over GST control); in the experiment with ELF3, 1.69 fold enrichment (6-mer frequency, TF over GST control); in the experiment with CRX it was 1.98 fold enrichment (6-mer frequency, TF over GST control); with ETV1 it was 1.63 fold enrichment (6-mer frequency, TF over GST control); with ERF, 1.45 fold enrichment (6-mer frequency, TF over GST control); with ETV3L, 1.63 fold enrichment (6-mer frequency, TF over GST control). The binding signal in the experiment with ETS2 was 1.6 fold enrichment (6-mer frequency, TF over GST control); in the experiment with SPDEF, 1.55 fold enrichment (6-mer frequency, TF over GST control); with ETV7, 1.43 fold enrichment (6-mer frequency, TF over GST control); with ELF5, 1.82 fold enrichment (6-mer frequency, TF over GST control); in the experiment with ETV3, 1.49 fold enrichment (6-mer frequency, TF over GST control); in the experiment with ETV6, 1.54 fold enrichment (6-mer frequency, TF over GST control).
